# Shiga toxin inh – Shiga toxin inhibition; inhibition, % at 38.7 µM; 290,000 compounds, 9.2% hits; Vero cells, Shiga toxin protein synthesis inhibition reporter; in the data active = inhibition mostly above about 28%, no sharp cut-off; inactive = mostly below about 43%; note: 0% is about no effect
# Pf growth 48h – inhibits P. falciparum growth in the first generation, 48 h | P. falciparum luciferase growth in erythrocytes, 48 h | AID 504832 | Potency, µM (doses to about 28.7 µM), for inactives: top-dose activity change, negative = inhibition, usual class: inhibitors | 310,000 compounds, 5.9% hits; note: potency is the fitted concentration of half-maximal effect; % is set by controls: 0 for no effect and ±100 for the full control effect
#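 Luciferase-expressing P. falciparum in infected erythrocytes (2% hematocrit, 0.1% parasitemia final) in RPMI 1640/0.5% Albumax were exposed to compound for 48 hours at 37 C, 5% CO2; growth read as luminescence.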
# HCMV antiviral – inhibitors of human cytomegalovirus; activity change, negative = inhibition, % at 57.5 µM; AID 1259415; 410,000 compounds, 4.5% hits; HFF cells, HCMV-luciferase reporter, 72 h; stronger effect = lower value; in the data active = activity change below about -60%; inconclusive = no clear call, values can overlap the other calls; inactive = above about -39%; note: % is set by controls: 0 for no effect and ±100 for the full control effect
#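 Two compound doses tested in HFFs infected with HCMV-luciferase, MOI 1 PFU/cell, 72 h at 37C. Lysate luminescence read with OneGlo; data normalized against buffer-only and 10uM Salinomycin inhibitor controls.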
# Pf growth 96h – P. falciparum growth inhibition at 96 hours; P. falciparum luciferase reporter growth, 96 h; Potency, µM (series often up to 28.7 µM), for inactives: at the highest dose activity change, negative = inhibition, usual class: inhibitors; 320,000 compounds, 6.9% hits; note: potency is the fitted concentration of half-maximal effect; % is set by controls: 0 for no effect and ±100 for the full control effect
#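 Readout is luminescence from an integrated firefly luciferase in P. falciparum. Red cells, 2% hematocrit and 0.05% parasitemia final, were cultured with compound through two parasite generations (96 hours) at 37 C, 5% CO2.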
# CHX counter – counter-screen for Shiga toxin inhibitors: cycloheximide protein synthesis inhibition. cell reporter, cycloheximide protein synthesis inhibition counterscreen. max response, %. 300,000 compounds, 12% hits. AID 2314; in the data active = max response mostly above about 13%, no sharp cut-off; inactive = mostly below about 14%; note: read at 38.3 µM for the half of the compounds with a filed dose; 0% is about no effect
# HCV inhibitor – HCV inhibition. Huh7.5.1 HCVcc-Cre infection, luciferase reporter, 44 h. Potency, µM (top dose mostly 41.8 µM), for the others: top-dose activity change, negative = inhibition, actives largely listed as inhibitors. 340,000 compounds, 3.4% hits. AID 651820; note: potency is the fitted concentration of half-maximal effect; % is set by controls: 0 for no effect and ±100 for the full control effect
#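 Cells seeded at 1,000/well and cultured 4 h, then compounds added followed by HCVcc-Cre virus (~0.5 moi). After 44 h further culture, luciferase substrate was added, plates held 15 min at room temperature, and luminescence read for 15 sec.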
# * marks the source's active call; other numbers are inactive results; ? = inconclusive; nt = no result shown; ! = not active in a repeat; [ ] = remark or other dose. Hits are enriched below; roughly 21% of the tested compounds scored in any of these assays. Unless noted, calls come from the whole dose curve; as a rule, active = well fitted inhibition curve with a large enough effect; inconclusive = small, poorly fitted or top-dose-only effect, or another doubt; inactive = no such curve, though single readings can be large or run the other way.
SMILES,Shiga toxin inh,Pf growth 48h,HCMV antiviral,Pf growth 96h,CHX counter,HCV inhibitor
CCOC(=O)C(C)C1(O)c2ccccc2-c2ncccc21 (centres undefined),-3,60%,10,?,13,3%
Clc1ccc2c(N/N=C/c3cccnc3)ccnc2c1,24,0.66µM*,?,0.83µM*,17*,-21%
CC(=O)Nc1ccc(OS(=O)(=O)O)cc1,-5,nt,nt,nt,-5,nt
CCn1c(-c2cccnc2)n[nH]c1=S,10,?,60,19%,-2,9%
Cc1snc2sc(C(=O)c3ccc(F)cc3)c(N)c12,77*,9%,-17,94%,26*,-3%
COC(=O)[C@@H]1C[C@@H](c2ccccc2)[C@H](C)C1(C)C,nt,-1%,20,13%,nt,5%
CCc1ccc(CNC(=O)c2ccc3c(c2)c(C)c(C)n3Cc2ccccc2)cc1,nt,nt,0,nt,nt,nt
CCOC(=O)C1=C(C)N=c2s/c(=C\c3ccc(OC(C)=O)cc3)c(=O)n2C1/C=C/c1ccccc1 (centres undefined),7,2%,-23,?,-2,?
Cc1cc(C)nc(SCC(=O)Nc2ccc(S(=O)(=O)Nc3ncccn3)cc2)n1,75*,?,-14,20%,35*,16%
COc1cc(/C=N/Nc2ccc([N+](=O)[O-])cn2)cc(OC)c1O,17,6%,?,-3%,25*,-21%
COC(=O)c1cc(OC)c(OC)cc1NC(=O)c1csc(C)c1,-17,10µM*,-67*,?,-3,-13%
O=C(Cn1ccc2cc(S(=O)(=O)N3CCCC3)ccc21)NCc1ccc(Cl)cc1,nt,nt,-21,nt,nt,nt
CC1CCCCC12NC(=O)N(CC(=O)c1ccc3c(c1)OCO3)C2=O (centres undefined),nt,6%,5,?,nt,20%
COc1ccc(C(C)=O)cc1CC(=O)Nc1cccc(S(=O)(=O)N2CCOCC2)c1,nt,13µM*,6,7.4µM*,nt,-4%
COC(=O)CC1Oc2ccc(Cl)cc2-n2cc(-c3ccc(C)cc3)nc21 (centres undefined),nt,nt,-20,nt,nt,nt
CC(=O)Oc1ccc(C(=O)Nc2ccc3c(c2)C(=O)N(CCC(=O)O)C3=O)cc1,-17,nt,28,12µM*,-6,-4%
CN(C(=O)CSc1ccc(S(=O)(=O)N2CCCCC2)cn1)c1ccccc1,nt,?,8,12µM*,nt,-9%
Cc1cc(N2CCN(C)CC2)nc2ccc(NC(=S)NCCCN3CCc4ccccc4C3)cc12,-11,?,-3,24%,-8,11µM*
Cn1nnnc1SCC(=O)Nc1ccc(Br)cc1Br,nt,nt,-31,nt,nt,-3%
C/C(=N/O)c1ccc2c(c1)OCCOCCOc1cc(/C(C)=N/O)ccc1OCCOCCO2,-6,?,-14,13µM*,-1,-23%
Cc1ccc2nc(SCC(=O)NCc3ccc(F)cc3)[nH]c2c1,37,-14%,-65*,1%,7,-4%
O=C1c2ccccc2-c2nnc(-c3ccc(O)cc3)cc21,26,97%,14,-24%,20*,14%
Cc1cc(C)c2sc(NC(=O)c3ccc([N+](=O)[O-])o3)nc2c1,4,?,38,?,1,-15%
C=CCN(c1ccccc1)S(=O)(=O)c1cccc(C(=O)N2CC(C)CC(C)C2)c1 (centres undefined),4,?,-85*,?,-2,7.1µM*
O=C1CCC/C(=N\NC(=O)COc2ccc(Cl)cc2)C1,-13,?,20,?,-3,7%
SMILES,Shiga toxin inh,Pf growth 48h,HCMV antiviral,Pf growth 96h,CHX counter,HCV inhibitor
O=C(/C=C\c1ccco1)Oc1cccc2cccnc12,18,?,12,-13%,23*,?
COc1cc(N)ccc1NC(=O)c1cccs1,6,?,5,21%,13*,?
Cc1snc(SCc2cccc(Cl)c2)c1C#N,29,17%,nt,15%,3,-3%
O=C(O)CC/C(=N\NC(=O)CNC(=O)c1ccc(F)cc1)c1ccccc1,6,11%,0,48%,3,12%
COC(=O)c1cc(NC(=O)/C=C/c2ccccc2)ccc1O,121*,130%,-31,35%,48*,nt
CN(Cc1nc2ccccc2c(=O)[nH]1)c1ccccc1,1,0%,66,?,9,-15%

# Screening data: PubChem BioAssay, National Center for Advancing Translational Sciences (NCATS)
